Measurements from the supplement of paper PMC10849652.
The full data set covers some 8,800 targets. This sample favours those with a hit. About 0.5% of all pairs of compound and target were hits. A number with no mark means an inactive call.

What was measured:
Assay in all cases: log2 fold change, soluble protein after heating vs DMSO (PISA); higher = thermal stabilisation; K562 lysate, 10 uM; active = over 0.2 and 3.5 SD of the protein, either way, in both replicates (recomputed)
lapatinib = compound: CS(=O)(=O)CCNCc1ccc(-c2ccc3ncnc(Nc4ccc(OCc5cccc(F)c5)c(Cl)c4)c3c2)o1 [lapatinib]
Outline: (§1)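 Dounce homogenisation of K562 pellets in PBS pH 7.4 with 1 mM MgCl2 produced a crude extract, used at 1 mg/mL protein. Exposure to 10 μM compound lasted 30 min, and aliquots were then heated for 3 min across 48°C-58°C, pooled and brought to 0.5% NP-40 at 4°C. The supernatant after 21,000xg for 90 min was quantified by TMTpro 16plex LC-MS/MS with channel sums equalised. Duplicate values are given as log-two fold change in thermal stability relative to solvent controls.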

pictilisib = compound: CS(=O)(=O)N1CCN(Cc2cc3nc(-c4cccc5[nH]ncc45)nc(N4CCOCC4)c3s2)CC1 [pictilisib]
Outline: as §1

crizotinib = compound: C[C@@H](Oc1cc(-c2cnn(C3CCNCC3)c2)cnc1N)c1c(Cl)ccc(F)c1Cl [crizotinib]
Outline: as §1

[1] = compound: C[C@H](C1=CC=C(C=C1)C(=O)NC2=C3C=CNC3=NC=C2)N
Outline: as §1

duvelisib = compound: C[C@H](Nc1ncnc2nc[nH]c12)c1cc2cccc(Cl)c2c(=O)n1-c1ccccc1 [duvelisib]
Outline: as §1

gandotinib = compound: Cc1cc(Nc2cc(CN3CCOCC3)c3nc(C)c(Cc4ccc(Cl)cc4F)n3n2)n[nH]1 [gandotinib]
Outline: as §1

tozasertib = compound: Cc1cc(Nc2cc(N3CCN(C)CC3)nc(Sc3ccc(NC(=O)C4CC4)cc3)n2)n[nH]1 [tozasertib]
Outline: as §1

doramapimod = compound: Cc1ccc(-n2nc(C(C)(C)C)cc2NC(=O)Nc2ccc(OCCN3CCOCC3)c3ccccc23)cc1 [doramapimod]
Outline: as §1

bafetinib = compound: Cc1ccc(NC(=O)c2ccc(CN3CC[C@H](N(C)C)C3)c(C(F)(F)F)c2)cc1Nc1nccc(-c2cncnc2)n1 [bafetinib]
Outline: as §1

[2] = compound: Cc1cccc(CC(=O)N2CCc3c2ccc(-c2cn(C)c4ncnc(N)c24)c3F)n1
Outline: as §1

nilotinib = compound: Cc1cn(-c2cc(NC(=O)c3ccc(C)c(Nc4nccc(-c5cccnc5)n4)c3)cc(C(F)(F)F)c2)cn1 [nilotinib]
Outline: as §1

[3] = compound: Cc1nc(Nc2n[nH]c3c2CN(C(=O)N[C@H](CN(C)C)c2ccccc2)C3(C)C)c2sccc2n1
Outline: as §1

dasatinib = compound: Cc1nc(Nc2ncc(C(=O)Nc3c(C)cccc3Cl)s2)cc(N2CCN(CCO)CC2)n1 [dasatinib]
Outline: as §1

[4] = compound: Cc1ncc(-c2ccnc(Nc3ccc(S(C)(=O)=O)cc3)n2)n1C(C)C
Outline: as §1

[5] = compound: Cn1cc(-c2ccc3c(c2)CCN3C(=O)Cc2cccc(C(F)(F)F)c2)c2c(N)ncnc21
Outline: as §1

quisinostat = compound: Cn1cc(CNCC2CCN(c3ncc(C(=O)NO)cn3)CC2)c2ccccc21 [quisinostat]
Outline: as §1

tipifarnib = compound: Cn1cncc1[C@@](N)(c1ccc(Cl)cc1)c1ccc2c(c1)c(-c1cccc(Cl)c1)cc(=O)n2C [tipifarnib]
Outline: as §1

[6] = compound: NC(=O)Nc1cc(-c2cccc(F)c2)sc1C(=O)N[C@H]1CCCNC1
Outline: as §1

[7] = compound: NC(=O)c1cnc(N[C@@H]2CCCC[C@@H]2N)nc1Nc1cccc(-n2nccn2)c1
Outline: as §1

[8] = compound: NC1(c2ccc(-c3nc4ccn5c(=O)[nH]nc5c4cc3-c3ccccc3)cc2)CCC1
Outline: as §1

UniProt P17707, sequence (P17707 whole entry, looked up): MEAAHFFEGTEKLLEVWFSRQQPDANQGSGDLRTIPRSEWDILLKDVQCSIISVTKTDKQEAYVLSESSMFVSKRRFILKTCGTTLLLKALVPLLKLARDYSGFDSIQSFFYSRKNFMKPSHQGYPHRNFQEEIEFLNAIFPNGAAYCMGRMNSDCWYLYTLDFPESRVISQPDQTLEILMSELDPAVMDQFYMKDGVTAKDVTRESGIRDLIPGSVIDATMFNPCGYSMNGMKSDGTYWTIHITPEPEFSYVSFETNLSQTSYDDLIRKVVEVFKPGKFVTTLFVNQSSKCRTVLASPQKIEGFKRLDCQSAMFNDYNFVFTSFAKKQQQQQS
UniProt P30837, sequence (P30837 whole entry, looked up): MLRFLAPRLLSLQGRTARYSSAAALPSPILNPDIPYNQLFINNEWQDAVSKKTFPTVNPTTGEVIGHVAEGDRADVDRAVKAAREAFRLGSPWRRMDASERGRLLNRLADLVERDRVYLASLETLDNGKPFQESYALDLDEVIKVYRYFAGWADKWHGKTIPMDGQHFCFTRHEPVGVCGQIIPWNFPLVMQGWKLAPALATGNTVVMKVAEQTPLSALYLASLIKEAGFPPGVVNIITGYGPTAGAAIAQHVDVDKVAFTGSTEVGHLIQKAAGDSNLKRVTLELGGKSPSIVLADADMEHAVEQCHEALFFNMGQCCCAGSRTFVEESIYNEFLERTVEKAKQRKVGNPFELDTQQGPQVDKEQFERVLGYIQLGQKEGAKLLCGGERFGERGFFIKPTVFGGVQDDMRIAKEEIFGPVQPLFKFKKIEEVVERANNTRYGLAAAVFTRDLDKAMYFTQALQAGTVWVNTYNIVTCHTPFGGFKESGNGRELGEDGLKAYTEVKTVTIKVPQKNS
UniProt Q9ULX6, sequence (Q9ULX6 whole entry, looked up): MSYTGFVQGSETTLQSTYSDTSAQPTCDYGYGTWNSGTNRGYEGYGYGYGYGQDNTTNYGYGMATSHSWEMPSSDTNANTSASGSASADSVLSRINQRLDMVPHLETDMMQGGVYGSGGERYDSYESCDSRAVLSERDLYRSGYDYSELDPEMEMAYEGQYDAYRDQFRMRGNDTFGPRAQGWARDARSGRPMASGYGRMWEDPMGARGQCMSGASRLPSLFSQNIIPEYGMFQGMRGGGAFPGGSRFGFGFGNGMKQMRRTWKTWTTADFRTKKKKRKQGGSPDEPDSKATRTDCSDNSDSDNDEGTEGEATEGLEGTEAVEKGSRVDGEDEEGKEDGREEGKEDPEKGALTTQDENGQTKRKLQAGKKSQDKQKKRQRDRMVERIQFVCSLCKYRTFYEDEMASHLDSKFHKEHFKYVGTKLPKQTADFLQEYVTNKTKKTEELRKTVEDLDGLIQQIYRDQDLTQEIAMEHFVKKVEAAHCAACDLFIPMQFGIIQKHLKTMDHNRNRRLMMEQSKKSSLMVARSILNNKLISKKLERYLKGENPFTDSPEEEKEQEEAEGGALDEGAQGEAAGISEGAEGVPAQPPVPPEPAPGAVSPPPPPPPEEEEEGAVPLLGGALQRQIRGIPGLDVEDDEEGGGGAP
UniProt Q8N6T3, sequence (Q8N6T3 whole entry, looked up): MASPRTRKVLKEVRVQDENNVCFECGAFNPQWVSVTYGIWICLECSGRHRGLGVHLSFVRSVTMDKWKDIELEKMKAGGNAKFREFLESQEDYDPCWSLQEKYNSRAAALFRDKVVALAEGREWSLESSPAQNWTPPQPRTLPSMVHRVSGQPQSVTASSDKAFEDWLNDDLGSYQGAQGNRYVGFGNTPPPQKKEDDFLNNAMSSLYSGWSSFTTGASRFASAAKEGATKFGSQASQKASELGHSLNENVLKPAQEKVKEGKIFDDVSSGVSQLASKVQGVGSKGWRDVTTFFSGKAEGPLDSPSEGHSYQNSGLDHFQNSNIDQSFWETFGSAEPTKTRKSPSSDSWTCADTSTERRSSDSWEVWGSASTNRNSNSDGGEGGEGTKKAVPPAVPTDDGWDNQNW
UniProt Q9UG63, sequence (Q9UG63 whole entry, looked up): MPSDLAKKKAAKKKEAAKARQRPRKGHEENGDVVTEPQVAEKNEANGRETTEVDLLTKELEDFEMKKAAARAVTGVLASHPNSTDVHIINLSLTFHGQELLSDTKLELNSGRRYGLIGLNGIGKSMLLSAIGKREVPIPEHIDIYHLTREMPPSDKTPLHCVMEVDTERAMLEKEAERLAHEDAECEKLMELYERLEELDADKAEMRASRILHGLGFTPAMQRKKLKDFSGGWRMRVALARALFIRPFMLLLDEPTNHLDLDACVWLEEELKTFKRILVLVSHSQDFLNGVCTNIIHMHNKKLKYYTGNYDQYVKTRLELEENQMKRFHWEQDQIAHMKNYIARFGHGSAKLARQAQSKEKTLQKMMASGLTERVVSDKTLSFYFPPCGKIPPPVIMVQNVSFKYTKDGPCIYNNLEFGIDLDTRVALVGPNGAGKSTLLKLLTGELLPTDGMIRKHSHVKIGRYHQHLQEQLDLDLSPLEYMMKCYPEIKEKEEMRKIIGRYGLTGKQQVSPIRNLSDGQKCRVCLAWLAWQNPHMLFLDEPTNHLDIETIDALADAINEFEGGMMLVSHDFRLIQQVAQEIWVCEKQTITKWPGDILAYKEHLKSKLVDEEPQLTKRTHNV
UniProt Q8NB46, sequence (Q8NB46 whole entry, looked up): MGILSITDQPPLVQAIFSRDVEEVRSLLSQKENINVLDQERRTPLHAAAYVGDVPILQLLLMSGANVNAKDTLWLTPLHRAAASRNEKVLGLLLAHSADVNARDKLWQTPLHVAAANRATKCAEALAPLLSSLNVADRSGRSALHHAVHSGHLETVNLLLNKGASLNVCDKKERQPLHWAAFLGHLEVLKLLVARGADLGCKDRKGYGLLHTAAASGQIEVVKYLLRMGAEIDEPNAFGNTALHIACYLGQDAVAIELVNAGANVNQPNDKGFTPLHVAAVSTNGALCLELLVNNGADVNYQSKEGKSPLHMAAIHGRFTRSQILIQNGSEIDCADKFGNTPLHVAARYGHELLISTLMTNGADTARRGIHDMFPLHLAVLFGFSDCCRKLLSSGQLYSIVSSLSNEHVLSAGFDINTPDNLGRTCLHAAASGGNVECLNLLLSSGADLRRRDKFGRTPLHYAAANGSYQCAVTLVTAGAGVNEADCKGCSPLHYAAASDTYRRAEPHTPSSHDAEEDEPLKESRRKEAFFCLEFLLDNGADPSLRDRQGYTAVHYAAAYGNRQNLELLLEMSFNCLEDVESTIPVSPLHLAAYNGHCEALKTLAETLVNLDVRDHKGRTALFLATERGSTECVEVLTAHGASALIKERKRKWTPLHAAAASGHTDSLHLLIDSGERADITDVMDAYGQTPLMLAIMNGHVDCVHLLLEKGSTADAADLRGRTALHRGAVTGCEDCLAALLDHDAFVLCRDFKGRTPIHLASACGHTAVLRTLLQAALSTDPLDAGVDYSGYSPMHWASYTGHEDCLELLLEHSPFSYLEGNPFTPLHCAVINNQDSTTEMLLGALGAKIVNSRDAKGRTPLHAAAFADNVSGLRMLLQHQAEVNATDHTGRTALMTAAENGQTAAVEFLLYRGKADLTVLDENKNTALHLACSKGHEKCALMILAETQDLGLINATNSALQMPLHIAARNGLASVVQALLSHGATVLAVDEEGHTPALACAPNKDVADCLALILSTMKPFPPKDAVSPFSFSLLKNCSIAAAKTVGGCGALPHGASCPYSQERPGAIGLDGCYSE
UniProt Q6NXE6, sequence (Q6NXE6 whole entry, looked up): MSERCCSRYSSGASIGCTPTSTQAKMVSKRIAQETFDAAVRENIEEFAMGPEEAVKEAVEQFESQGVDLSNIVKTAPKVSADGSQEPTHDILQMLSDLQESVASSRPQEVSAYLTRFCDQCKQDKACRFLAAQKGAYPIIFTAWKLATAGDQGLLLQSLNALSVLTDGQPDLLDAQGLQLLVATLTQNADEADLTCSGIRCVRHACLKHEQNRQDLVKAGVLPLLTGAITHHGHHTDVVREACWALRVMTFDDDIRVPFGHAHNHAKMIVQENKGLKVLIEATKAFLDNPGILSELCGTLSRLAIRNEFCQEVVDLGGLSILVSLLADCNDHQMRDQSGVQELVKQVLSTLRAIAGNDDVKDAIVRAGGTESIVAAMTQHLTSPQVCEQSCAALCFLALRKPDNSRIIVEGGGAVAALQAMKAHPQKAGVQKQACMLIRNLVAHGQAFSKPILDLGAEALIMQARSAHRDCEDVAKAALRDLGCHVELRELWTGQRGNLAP
UniProt Q96BM9, sequence (Q96BM9 whole entry, looked up): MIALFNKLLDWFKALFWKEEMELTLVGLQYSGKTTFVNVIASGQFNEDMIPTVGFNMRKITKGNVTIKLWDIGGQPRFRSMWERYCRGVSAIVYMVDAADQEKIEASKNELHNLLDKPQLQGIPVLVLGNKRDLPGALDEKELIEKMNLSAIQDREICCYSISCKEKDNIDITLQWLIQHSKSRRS

Row | Target | log2 fold change (lapatinib) | log2 fold change (pictilisib) | log2 fold change (crizotinib) | log2 fold change [1] | log2 fold change (duvelisib) | log2 fold change (gandotinib) | log2 fold change (tozasertib) | log2 fold change (doramapimod) | log2 fold change (bafetinib) | log2 fold change [2] | log2 fold change (nilotinib) | log2 fold change [3] | log2 fold change (dasatinib) | log2 fold change [4] | log2 fold change [5] | log2 fold change (quisinostat) | log2 fold change (tipifarnib) | log2 fold change [6] | log2 fold change [7] | log2 fold change [8]
1 | ANKRD52 (UniProt Q8NB46) | -0.133 | -0.036 | -0.11 | -0.004 | 0.01 | 0.012 | 0 | 0.001 | -0.071 | 0.034 | 0.041 | 0.003 | -0.048 | -0.026 | -0.045 | -0.037 | -0.017 | 0.005 | -0.056 | -0.028
2 | ABCF2 isoform 2 (UniProt Q9UG63) | -0.038 | -0.005 | -0.011 | -0.001 | 0.021 | -0.097 | 0.057 | -0.002 | -0.025 | -0.024 | 0.001 | -0.001 | -0.036 | -0.024 | 0.005 | -0.022 | 0.002 | 0.042 | -0.002 | -0.023
3 | ARL8A (UniProt Q96BM9) | -0.11 | 0.038 | 0.091 | 0.426 (active) | -0.078 | 0 | -0.063 | -0.005 | -0.016 | -0.088 | 0.003 | 0.049 | 0.037 | 0.091 | -0.049 | 0.17 | -0.203 | 0.153 | 0.247 | -0.054
4 | ARMC6 (UniProt Q6NXE6) | 0 | -0.015 | -0.022 | 0.012 | -0.027 | -0.067 | 0.024 | 0 | -0.016 | -0.009 | -0.001 | -0.006 | -0.055 | -0.017 | 0.013 | -0.057 | 0 | 0.094 | 0.017 | -0.031
5 | ALDH1B1 (UniProt P30837) | -0.012 | 0.008 | -0.007 | -0.024 | 0.058 | 0.052 | 0.021 | -0.017 | -0.049 | -0.041 | 0.096 | -0.015 | -0.022 | 0.013 | 0.034 | 0.118 | 0.05 | 0.046 | 0.011 | 0.003
6 | ARFGAP1 (UniProt Q8N6T3) | 0.002 | 0.175 | 0.031 | -0.077 | -0.054 | 1.08 (active) | -0.011 | 0.202 | -0.157 | 0.202 | 0.159 | 0.1 | -0.03 | -0.016 | -0.043 | -0.004 | -0.475 (active) | 0.063 | -0.032 | -0.111
7 | AMD1 (UniProt P17707) | -0.125 | 0.056 | 0.035 | -0.099 | 0.12 | 0.107 | 0.05 | 0.316 | -0.07 | 0.048 | -0.05 | -0.04 | -0.031 | -0.001 | 0.055 | -0.145 | -0.005 | 0.151 | 0.229 | -0.022
8 | AKAP8L (UniProt Q9ULX6) | 0.017 | -0.018 | 0.053 | -0.05 | 0.038 | 0.033 | 0 | -0.153 | 0.016 | 0.011 | -0.267 (active) | 0.022 | -0.062 | 0.016 | 0.037 | -0.024 | -0.011 | 0.055 | 0.002 | 0.028
